Here are results for 40 sequences from publication PMC13541613, “GHT-SELEX demonstrates unexpectedly high intrinsic sequence specificity and complex DNA binding of many human transcription factors”.

Sequence of ZNF721 DBD1 (Q8TF20 17-449): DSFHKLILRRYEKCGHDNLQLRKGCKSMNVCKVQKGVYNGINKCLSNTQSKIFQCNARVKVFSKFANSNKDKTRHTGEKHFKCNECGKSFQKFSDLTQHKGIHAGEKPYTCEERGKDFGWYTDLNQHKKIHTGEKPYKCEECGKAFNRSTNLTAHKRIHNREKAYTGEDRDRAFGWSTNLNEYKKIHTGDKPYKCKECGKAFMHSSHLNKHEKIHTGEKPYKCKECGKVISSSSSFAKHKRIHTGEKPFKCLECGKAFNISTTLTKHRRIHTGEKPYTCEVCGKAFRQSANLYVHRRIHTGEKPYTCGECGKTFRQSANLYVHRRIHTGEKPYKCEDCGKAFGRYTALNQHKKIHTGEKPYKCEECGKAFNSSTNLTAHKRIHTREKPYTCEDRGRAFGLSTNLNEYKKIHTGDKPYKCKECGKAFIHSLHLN

The target in the experiment is ZNF721 DBD1 (Homo sapiens, UniProt Q8TF20-2 29-461). Briefly: HT-SELEX; 20 mM HEPES pH 7, 140 mM KCl, 5 mM NaCl, 1 mM K2HPO4, 2 mM MgSO4, 100 uM EGTA, ZnSO4, 0.1% Tween20; room temperature, 1 h; high values mean tight binding. To be noted: protein: ivt; tags: eGFP (N-terminal); dsDNA, one strand shown. In outline:
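Bead-immobilised tagged transcription factor (full-length or DNA-binding-domain fragment), made in HEK293 lysate or cell-free extract, was incubated with a randomized 40-base DNA library. Binding was for 1 h at room temperature in HEPES/KCl low-stringency buffer with Tween20. After washing and heat elution, bound DNA was PCR-amplified over successive cycles and Illumina-sequenced (~3 million 60 bp reads per sample). Binding signal is a relative k-mer count in selected reads; higher means tighter binding.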
Regarding CCCCTACCCC, the binding signal came to 0.00954 relative 10-mer count.
The same measure for AAAAAAAAGA: 0.00757 relative 10-mer count.
For CTCCCACCCC the value was 0.0128 relative 10-mer count.
For CCCCCCCCTC the value was 0.00619 relative 10-mer count; for CCACCCACAC, 0.00734 relative 10-mer count.
Consider CTCCCCCCGC, for which the binding signal was 0.00468 relative 10-mer count.
CCCCCTCCAC: the binding signal turned out to be 0.00908 relative 10-mer count.
For CCCTCACCAC the value was 0.00482 relative 10-mer count; for CCGCCCCCGC, 0.00491 relative 10-mer count.
The same measure for CCGTCCCACC: 0.00546 relative 10-mer count.
Take AAAAGGCATA: the binding signal came to 0.00161 relative 10-mer count.
For AAAGAAGCTA the value was 0.109 relative 10-mer count; for GCTTTTTTCC, 0.0895 relative 10-mer count.
Regarding AGGGGGGCGG, the binding signal was 0.00417 relative 10-mer count.
The same measure for ACCCCACCAC: 0.00738 relative 10-mer count; for TCCCCCACCA: 0.00527 relative 10-mer count.
For CACCCCGACC the value was 0.00335 relative 10-mer count; for CCCCCGCCGC, 0.00436 relative 10-mer count; for CCCCCACCCA, 0.00931 relative 10-mer count.
The same measure for CCCACGCCCC: 0.00729 relative 10-mer count; for AGCTTTTTTC: 0.217 relative 10-mer count; for GAAAAAAACA: 0.00289 relative 10-mer count.
In the case of ATGGGGTGGG, the binding signal came to 0.00477 relative 10-mer count.
The same measure for ACCCCCACAC: 0.00312 relative 10-mer count; for ACCCCCCACC: 0.0107 relative 10-mer count; for GCACCCCCAC: 0.00523 relative 10-mer count.
For CACCGCCCCC the value was 0.00803 relative 10-mer count.
For AAAAGCAGTA the value was 0.0204 relative 10-mer count.
Turning to CCCACCCGAC, the binding signal stood at 0.00449 relative 10-mer count.
The same measure for CTTCATACAC: 0.384 relative 10-mer count; for CCTCCCCTCC: 0.00812 relative 10-mer count; for CTCCCCTCCC: 0.00693 relative 10-mer count.
The same measure for AAAGAAGCGT: 0.0739 relative 10-mer count; for ACCCACCCCA: 0.00798 relative 10-mer count.
Regarding CCTACCACCC, the binding signal was 0.00619 relative 10-mer count.
ACCCCGCCCC: the binding signal was 0.00569 relative 10-mer count.
For CCTCCCACCA the value was 0.00784 relative 10-mer count.
As to CCGCCCCCCC, the binding signal was 0.00775 relative 10-mer count.
For CGACCCCCCC the value was 0.00427 relative 10-mer count.
For CCACCCCTAC the value was 0.00449 relative 10-mer count.
